Assay results from PubChem BioAssay (EPA / NIEHS).
Active and inactive are the calls of the source. How the source made its calls: active means hit-call score of the fitted dose curve at least 0.9, where 1 is the maximum; inactive means score below 0.9.

Assays:
[1] = CEETOX_H295R_11DCORT: CeeTox H295R High-throughput Steroidogenesis Assay for 11-Deoxycortisol (11DCORT) (AID 2283432); conditions: actives raise or lower the signal;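 on AC50: 11-deoxycortisol secreted into the medium measured by LC-MS/MS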
How it was run: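 H295R cells; 10 uM forskolin prestim 48 h; compound in 0.1% DMSO 48 h; media extracted with MTBE; 11-deoxycortisol by LC-MS/MS, 7-point standard curve; gain/loss vs DMSO baseline; viability by MTT in same wells.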

[2] = CEETOX_H295R_OHPREG: CeeTox H295R High-throughput Steroidogenesis Assay for OH-Pregnenolone (OHPREG) (AID 2283434); conditions: actives raise or lower the signal
How it was run: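 Hormone levels in spent medium were measured by tandem mass spectrometry following liquid-liquid extraction. Cells (H295R) had been forskolin-stimulated (10 uM, 48 h) before a 48 h chemical exposure at 0.1% DMSO, with activity fitted in both directions against DMSO.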

[3] = CEETOX_H295R_OHPROG: CeeTox H295R High-throughput Steroidogenesis Assay for OH-Progesterone (OHPROG) (AID 2283435); conditions: actives raise or lower the signal;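 on AC50: 17alpha-hydroxyprogesterone secreted into medium measured by HPLC-MS/MS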
How it was run: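 Secreted 17alpha-hydroxyprogesterone is read by tandem MS from media of forskolin-primed H295R cells dosed with chemical for 48 h. Activity is fitted in both directions against DMSO baseline; cytotoxic concentrations are re-tested diluted.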

[4] = CEETOX_H295R_CORTIC: CeeTox H295R High-throughput Steroidogenesis Assay for Corticosterone (CORTIC) (AID 2283437); conditions: actives raise or lower the signal;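 further: corticosterone secreted into medium quantified by mass spectrometry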
How it was run: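 Corticosterone secreted into medium is measured by reverse-phase HPLC with tandem MS following liquid-liquid extraction. Cells are forskolin-stimulated (10 uM, 48 h) before 48 h test exposure; activity fitted in both directions against DMSO.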

[5] = CEETOX_H295R_CORTISOL: CeeTox H295R High-throughput Steroidogenesis Assay for Cortisol (AID 2283438); conditions: actives raise or lower the signal;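 further: cortisol secreted into medium quantified by LC-MS/MS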
How it was run: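 Human adrenocortical H295R cells (passage ≤10) received test chemicals for 48 h after forskolin priming. Secreted cortisol was measured by LC-MS/MS.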

[6] = CEETOX_H295R_ESTRADIOL: CeeTox H295R High-throughput Steroidogenesis Assay for Estradiol (AID 2283440); conditions: actives raise or lower the signal;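 further: estradiol secreted into medium quantified by LC-MS/MS after dansyl derivatisation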
How it was run: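 H295R adrenocortical cells were prestimulated with 10 uM forskolin for 48 h, then exposed to test chemical in 0.1% DMSO for 48 h. Medium estradiol was extracted with MTBE, dansyl-derivatized and quantified by HPLC-MS/MS; bidirectional fit versus DMSO.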

[7] = CEETOX_H295R_ESTRONE: CeeTox H295R High-throughput Steroidogenesis Assay for Estrone (AID 2283441); conditions: actives raise or lower the signal;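 further: estrone secreted into medium measured by LC-MS/MS after dansyl derivatization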
How it was run: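 H295R cells; 48 h forskolin (10 uM) prestimulation; 48 h compound exposure, 0.1% DMSO final. Medium estrone: MTBE extraction, dansyl derivatization, HPLC-MS/MS. Bidirectional fit vs DMSO.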

[8] = CEETOX_H295R_PROG: CeeTox H295R High-throughput Steroidogenesis Assay for Progesterone (PROG) (AID 2283442); conditions: actives raise or lower the signal;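 on AC50: human H295R adrenal cells primed with 10 µM forskolin before dosing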
How it was run: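 H295R human adrenal cells were prestimulated with 10 uM forskolin for 48 h, then exposed to test chemical (0.1% DMSO final) for 48 h. Medium progesterone was MTBE-extracted and quantified by HPLC-MS/MS, with bidirectional fitting against DMSO.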

[9] = read-out: Tumor necrosis factor receptor superfamily member 6 (Homo sapiens) (UniProt P25445); assay: LTEA_HepaRG_FAS: Life Technologies and Expression Analysis (LTEA) Assay for Fas cell surface death receptor (FAS) using HepaRG (AID 2283447); conditions: mRNA level, 48 h; actives raise or lower the signal
How it was run: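 FAS transcript level was measured by TaqMan qRT-PCR against three housekeeping genes after 48 h chemical exposure. Cells were HepaRG, 0.5% DMSO vehicle, with a top concentration of 100 uM and half-log dilutions over eight points, in duplicate.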

[10] = read-out: Cyclin D2 (CCND2), CCND2 (gene 894); assay: LTEA_HepaRG_CCND2: Life Technologies and Expression Analysis (LTEA) Assay for Cyclin D2 (CCND2) using HepaRG (AID 2283449); conditions: mRNA level, 48 h; actives raise or lower the signal
How it was run: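 Read-out is CCND2 mRNA level measured by qRT-PCR in human HepaRG liver cells and normalised to three housekeeping genes. Chemicals were applied for 48 h at up to 100 uM, with gain or loss fitted relative to 0.5% DMSO.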

[11] = read-out: Cyclin D1 (CCND1), CCND1 (gene 595); assay: LTEA_HepaRG_CCND1: Life Technologies and Expression Analysis (LTEA) Assay for Cyclin D1 (CCND1) using HepaRG (AID 2283451); conditions: mRNA level, 48 h; actives raise or lower the signal;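 on AC50: TaqMan qRT-PCR transcript level normalised to ACTB GAPDH and POLR2A housekeeping genes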
How it was run: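 Differentiated human HepaRG cells in serum-free induction medium were exposed 48 h to eight half-log concentrations up to 100 uM in 0.5% DMSO; mRNA quantified by TaqMan qRT-PCR, normalized to ACTB, GAPDH, POLR2A, fitted bidirectionally versus DMSO.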

[12] = read-out: catalase (CAT), CAT (gene 847); assay: LTEA_HepaRG_CAT: Life Technologies and Expression Analysis (LTEA) Assay for catalase (CAT) using HepaRG (AID 2283452); conditions: mRNA level, 48 h; actives raise or lower the signal;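 on AC50: TaqMan qRT-PCR signal normalized to ACTB GAPDH and POLR2A housekeeping genes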
How it was run: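 Expression of CAT was quantified by TaqMan qRT-PCR with ACTB/GAPDH/POLR2A normalization after 48 h chemical exposure of HepaRG. Eight-point half-log series, top 100 uM, in 0.5% DMSO; gain or loss fitted against vehicle.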

[13] = read-out: flavin-containing dimethylaniline monooxygenases 3 (FMO3), FMO3 (gene 2328); assay: LTEA_HepaRG_FMO3: Life Technologies and Expression Analysis (LTEA) Assay for flavin-containing dimethylaniline monooxygenases 3 (FMO3) using HepaRG (AID 2283453); conditions: mRNA level, 48 h; actives raise or lower the signal;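 on AC50: FMO3 transcript by TaqMan qRT-PCR normalized to ACTB GAPDH and POLR2A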
How it was run: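 HepaRG, 48 h exposure, 8-pt half-log series from 100 uM, 0.5% DMSO vehicle, duplicates; FMO3 transcript by Fluidigm TaqMan qRT-PCR, housekeeping-normalized; gain/loss fit vs DMSO.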

[14] = read-out: Cytochrome P450 (CYP1A1), CYP1A1 (gene 1543); assay: LTEA_HepaRG_CYP1A1: Life Technologies and Expression Analysis (LTEA) Assay for Cytochrome P450 (CYP1A1) using HepaRG (AID 2283454); conditions: mRNA level, 48 h; actives raise or lower the signal
How it was run: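 Differentiated HepaRG cells in serum-free induction medium were exposed in duplicate for 48 h to eight half-log concentrations up to 100 uM in 0.5% DMSO. CYP1A1 mRNA was quantified by TaqMan qRT-PCR, normalized to ACTB, GAPDH and POLR2A.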

[15] = read-out: CFLAR gene, CFLAR (gene 8837); assay: LTEA_HepaRG_CFLAR: Life Technologies and Expression Analysis (LTEA) Assay for CFLAR gene using HepaRG (AID 2283455); conditions: mRNA level, 48 h; actives raise or lower the signal
How it was run: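 HepaRG, 48 h exposure, 8-pt conc-response (100 uM top, half-log), 0.5% DMSO vehicle, duplicates. CFLAR expression by qRT-PCR; ACTB/GAPDH/POLR2A normalization; gain or loss fit vs DMSO baseline.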

[16] = read-out: Forkhead box O1 (FOXO1), FOXO1 (gene 2308); assay: LTEA_HepaRG_FOXO1: Life Technologies and Expression Analysis (LTEA) Assay for Forkhead box O1 (FOXO1) using HepaRG (AID 2283456); conditions: mRNA level, 48 h; actives raise or lower the signal
How it was run: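 Readout is FOXO1 transcript level by multiplexed qRT-PCR against three housekeeping genes, curve-fitted in both directions relative to 0.5% DMSO vehicle. Human HepaRG cultures received chemicals for 48 h, up to 100 uM in half-log steps.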

[17] = read-out: Cyclin Dependent Kinase Inhibitor 1A (CDKN1A), CDKN1A (gene 1026); assay: LTEA_HepaRG_CDKN1A: Life Technologies and Expression Analysis (LTEA) Assay for Cyclin Dependent Kinase Inhibitor 1A (CDKN1A) using HepaRG (AID 2283450); conditions: mRNA level, 48 h; actives raise or lower the signal
How it was run: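 Differentiated human HepaRG cells, pre-cultured 48 h, were exposed in duplicate for 48 h in serum-free induction medium to eight half-log concentrations up to 100 uM (0.5% DMSO). CDKN1A mRNA was measured by qRT-PCR, normalized to ACTB/GAPDH/POLR2A, bidirectionally fitted versus DMSO.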

[18] = CEETOX_H295R_TESTO: CeeTox H295R High-throughput Steroidogenesis Assay for Testosterone (TESTO) (AID 2283457); conditions: actives raise or lower the signal;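 on AC50: cells exposed to chemicals for 48 h before medium collection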
How it was run: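 H295R human adrenal cells in DMEM/F12 with ITS+ and Nu-Serum, exposed to chemicals for 48 h. Testosterone in medium measured by MTBE extraction, reverse-phase HPLC-MS/MS; bidirectional fit versus DMSO baseline. MTT viability checked in same wells.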

[19] = read-out: Fatty acid synthase (Homo sapiens) (UniProt P49327); assay: LTEA_HepaRG_FASN: Life Technologies and Expression Analysis (LTEA) Assay for Fatty Acid Synthase (FASN) using HepaRG (AID 2283448); conditions: mRNA level, 48 h; actives raise or lower the signal
How it was run: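 Transcript-level assay: HepaRG liver cells are treated for 48 h across an eight-point range topping at 100 uM, and FASN mRNA, normalized to three housekeeping genes, is compared with DMSO controls in both directions.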

[20] = CEETOX_H295R_ANDR: CeeTox H295R High-throughput Steroidogenesis Assay for Androstenedione (ANDR) (AID 2283436); conditions: actives raise or lower the signal
How it was run: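 Read-out is androstenedione secreted into medium, measured by tandem mass spectrometry after liquid-liquid extraction. Cells were H295R, dosed for 48 h per modified OECD 456; activity fitted in both directions relative to DMSO.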

Measured: AC50

Chain of Fatty acid synthase (Homo sapiens) (P49327 whole entry, looked up): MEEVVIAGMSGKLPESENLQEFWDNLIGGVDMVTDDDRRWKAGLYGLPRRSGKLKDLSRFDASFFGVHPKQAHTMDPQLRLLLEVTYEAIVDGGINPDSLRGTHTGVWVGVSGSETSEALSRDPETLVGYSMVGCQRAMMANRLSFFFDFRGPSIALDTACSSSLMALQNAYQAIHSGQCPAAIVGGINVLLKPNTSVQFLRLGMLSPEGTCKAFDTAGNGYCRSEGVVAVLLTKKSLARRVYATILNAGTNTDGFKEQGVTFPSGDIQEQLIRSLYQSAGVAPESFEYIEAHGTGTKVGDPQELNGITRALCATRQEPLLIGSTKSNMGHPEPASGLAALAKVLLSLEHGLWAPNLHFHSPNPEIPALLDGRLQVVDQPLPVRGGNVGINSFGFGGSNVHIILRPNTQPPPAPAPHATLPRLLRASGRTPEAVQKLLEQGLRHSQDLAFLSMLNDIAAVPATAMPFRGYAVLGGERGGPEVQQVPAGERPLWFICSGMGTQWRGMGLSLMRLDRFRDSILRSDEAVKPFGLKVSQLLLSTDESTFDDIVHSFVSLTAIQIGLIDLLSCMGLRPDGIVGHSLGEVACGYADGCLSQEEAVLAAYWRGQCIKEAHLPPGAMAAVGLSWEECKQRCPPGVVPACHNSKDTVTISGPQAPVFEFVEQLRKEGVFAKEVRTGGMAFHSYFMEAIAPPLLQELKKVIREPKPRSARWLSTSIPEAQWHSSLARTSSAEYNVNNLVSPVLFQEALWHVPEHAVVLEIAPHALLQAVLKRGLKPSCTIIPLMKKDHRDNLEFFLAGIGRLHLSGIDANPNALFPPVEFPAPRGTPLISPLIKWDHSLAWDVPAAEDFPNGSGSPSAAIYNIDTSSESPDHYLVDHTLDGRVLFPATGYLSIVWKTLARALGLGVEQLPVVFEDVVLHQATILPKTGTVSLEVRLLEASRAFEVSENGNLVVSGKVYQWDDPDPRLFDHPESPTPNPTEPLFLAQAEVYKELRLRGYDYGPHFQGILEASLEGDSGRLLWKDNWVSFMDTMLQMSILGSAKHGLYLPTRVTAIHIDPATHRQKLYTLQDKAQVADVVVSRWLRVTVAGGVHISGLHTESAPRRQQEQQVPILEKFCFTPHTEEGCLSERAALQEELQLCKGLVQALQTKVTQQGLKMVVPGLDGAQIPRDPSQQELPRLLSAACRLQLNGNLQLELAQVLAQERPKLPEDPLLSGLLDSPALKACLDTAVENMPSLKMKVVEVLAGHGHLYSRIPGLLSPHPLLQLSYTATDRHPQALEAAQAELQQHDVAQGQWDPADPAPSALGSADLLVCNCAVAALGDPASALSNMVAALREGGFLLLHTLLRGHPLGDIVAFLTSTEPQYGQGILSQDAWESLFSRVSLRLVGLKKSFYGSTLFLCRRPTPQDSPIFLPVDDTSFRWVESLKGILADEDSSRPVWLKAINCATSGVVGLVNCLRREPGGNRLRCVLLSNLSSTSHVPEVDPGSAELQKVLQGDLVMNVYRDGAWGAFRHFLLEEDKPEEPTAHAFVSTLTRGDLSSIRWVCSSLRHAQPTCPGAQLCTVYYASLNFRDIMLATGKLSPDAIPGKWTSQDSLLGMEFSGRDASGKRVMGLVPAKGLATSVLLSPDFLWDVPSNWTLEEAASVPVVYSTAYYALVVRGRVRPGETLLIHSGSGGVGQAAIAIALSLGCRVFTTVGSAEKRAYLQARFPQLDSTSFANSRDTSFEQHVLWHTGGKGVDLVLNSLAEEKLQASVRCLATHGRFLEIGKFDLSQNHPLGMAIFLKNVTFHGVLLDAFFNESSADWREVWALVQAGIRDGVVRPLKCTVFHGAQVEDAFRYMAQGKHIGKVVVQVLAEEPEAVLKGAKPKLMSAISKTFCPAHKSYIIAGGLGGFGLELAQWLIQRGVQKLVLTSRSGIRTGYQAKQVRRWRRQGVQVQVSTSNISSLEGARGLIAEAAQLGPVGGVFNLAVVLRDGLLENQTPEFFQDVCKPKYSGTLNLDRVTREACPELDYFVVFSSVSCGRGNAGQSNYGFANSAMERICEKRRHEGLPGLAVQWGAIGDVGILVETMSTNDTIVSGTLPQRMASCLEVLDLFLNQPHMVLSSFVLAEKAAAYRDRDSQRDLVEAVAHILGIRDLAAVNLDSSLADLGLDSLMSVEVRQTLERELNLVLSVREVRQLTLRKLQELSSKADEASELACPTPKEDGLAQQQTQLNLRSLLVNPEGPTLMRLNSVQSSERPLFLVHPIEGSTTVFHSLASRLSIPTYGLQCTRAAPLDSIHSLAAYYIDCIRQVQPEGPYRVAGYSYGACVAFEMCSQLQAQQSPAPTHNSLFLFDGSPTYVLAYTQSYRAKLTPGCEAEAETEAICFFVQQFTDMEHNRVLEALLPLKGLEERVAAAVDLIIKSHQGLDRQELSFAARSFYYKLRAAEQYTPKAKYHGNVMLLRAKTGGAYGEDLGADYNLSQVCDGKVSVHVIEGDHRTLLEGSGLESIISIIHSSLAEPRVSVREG

COc1ccc([N+](=O)[O-])cc1N
active: [1] 50 µM | [3] 6.07 µM | [4] 8.72 µM | [5] 44.6 µM | [8] 14.2 µM | [14] 50 µM
not listed: [17] | [18] | [19] | [20]
inactive: all other assays above

CCCCCCCCCCCCc1ccccc1S(=O)(=O)O
inactive: [10] | [17] | [11] | [15]
active: [9] 50 µM | [12] 88.9 µM | [13] 83.3 µM | [14] 30.6 µM | [16] 88.4 µM

OC1CCC(C2CCCCC2)CC1 (stereo not given)
active: [4] 23.2 µM
not listed: [2] | [7] | [17] | [18] | [19] | [20]
inactive: all other assays above

c1ccc2c(c1)ccc1ccccc12
active: [1] 55.9 µM | [2] 27.2 µM | [3] 55.1 µM | [14] 50 µM | [18] 56.2 µM
not listed: [5] | [6] | [7] | [9] | [19] | [20]
inactive: all other assays above

c1ccc2cc3c(ccc4ccccc43)cc2c1
inactive: [2] | [8] | [10] | [17]
active: [3] 6.08 µM | [19] 4.82 µM | [11] 9.56 µM | [12] 15.4 µM | [13] 13.6 µM | [14] 1.66 µM | [15] 10.5 µM | [16] 17.8 µM

CCCCCCCCCCCCN1CCCC1=O
inactive: [9] | [10] | [17] | [11] | [12] | [13] | [15] | [16]
active: [14] 68.2 µM

O=C(O)c1ccccc1C(c1ccc(O)cc1)c1ccc(O)cc1
active: [1] 25 µM | [3] 7.38 µM | [8] 10.2 µM
not listed: [9] | [10] | [17]
inactive: all other assays above

COCC(C)OCC(C)O (stereo not given)
inactive: [10] | [11] | [12] | [13] | [15] | [16]
active: [14] 50 µM

OC1CCCCC1
inactive: [19] | [17] | [11] | [12] | [13] | [14] | [15] | [16]

CC(O)CO (stereo not given)
inactive: [19] | [10] | [11] | [12] | [13] | [14] | [15] | [16]

CCOC(=O)CC(O)(CC(=O)OCC)C(=O)OCC
inactive: [10] | [17] | [11] | [12] | [13] | [14] | [15] | [16]

Cc1cc(C)c(O)c(C)c1
inactive: [10] | [11] | [12] | [13] | [15] | [16]
active: [14] 50 µM

ClC1=C(Cl)C(Cl)(Cl)C(Cl)=C1Cl
inactive: [10] | [11] | [12] | [13] | [14] | [15] | [16]

CN1CCN(c2ccccc2/C=C2\SCCN(c3ccc(Cl)c(Cl)c3)C2=O)CC1
inactive: [19] | [10] | [11] | [12] | [15]
active: [13] 50 µM | [14] 1.56 µM | [16] 90.3 µM

CCCOc1sc(C(=O)N2CCC(c3cc(CN)ccc3F)CC2)c(C)c1Br
inactive: [10] | [11] | [12] | [13] | [14] | [15] | [16]

CC(C)(C)c1cc(C(C)(C)C)c(O)c(C(C)(C)C)c1
inactive: [9] | [10] | [17] | [11] | [12] | [13] | [14] | [15] | [16]
